Among the data in ChEMBL document CHEMBL2218924, “A broad activity screen in support of a chemogenomic map for kinase signalling research and drug discovery” (Biochem J, 2013) are residual activity values, retold here.

Assay [1] has as its target Death-associated protein kinase 1 (Homo sapiens) (UniProt P53355). Particulars: at 10 µM.
The target in assay [2] is Death-associated protein kinase 2 (Homo sapiens) (UniProt Q9UIK4). Particulars: at 1 µM.
Assay [3] shares this target. The settings on record: at 10 µM.
Assay [4] addresses T1, Serine/threonine-protein kinase DCLK2 (Homo sapiens) (UniProt Q8N568).
T1 sequence (whole entry): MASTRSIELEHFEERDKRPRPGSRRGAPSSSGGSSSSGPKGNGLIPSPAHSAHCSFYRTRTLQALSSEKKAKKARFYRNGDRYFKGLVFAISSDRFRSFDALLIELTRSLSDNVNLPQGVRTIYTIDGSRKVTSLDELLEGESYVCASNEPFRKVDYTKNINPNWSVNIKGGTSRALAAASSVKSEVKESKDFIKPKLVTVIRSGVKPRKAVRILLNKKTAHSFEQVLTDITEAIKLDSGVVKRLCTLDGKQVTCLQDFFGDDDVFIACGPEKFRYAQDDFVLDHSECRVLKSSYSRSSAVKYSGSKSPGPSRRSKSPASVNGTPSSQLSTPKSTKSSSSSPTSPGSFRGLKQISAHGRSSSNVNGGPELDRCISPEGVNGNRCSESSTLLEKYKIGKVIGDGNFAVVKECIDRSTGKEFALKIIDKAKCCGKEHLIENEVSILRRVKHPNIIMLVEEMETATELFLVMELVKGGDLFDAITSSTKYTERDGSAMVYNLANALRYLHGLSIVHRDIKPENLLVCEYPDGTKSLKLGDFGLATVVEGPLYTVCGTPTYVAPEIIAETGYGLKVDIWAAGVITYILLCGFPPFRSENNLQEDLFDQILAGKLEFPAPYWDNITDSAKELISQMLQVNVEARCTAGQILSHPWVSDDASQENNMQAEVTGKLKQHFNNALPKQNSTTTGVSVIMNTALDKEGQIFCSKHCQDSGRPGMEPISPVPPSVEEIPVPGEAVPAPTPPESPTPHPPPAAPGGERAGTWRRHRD
The settings on record: at 1 µM.

Assay [5] deals with T1, Serine/threonine-protein kinase DCLK2 (Homo sapiens). The settings on record: at 10 µM.
Assay [6] deals with T2, Discoidin domain-containing receptor 2 (Homo sapiens) (UniProt Q16832).
T2 sequence (whole entry): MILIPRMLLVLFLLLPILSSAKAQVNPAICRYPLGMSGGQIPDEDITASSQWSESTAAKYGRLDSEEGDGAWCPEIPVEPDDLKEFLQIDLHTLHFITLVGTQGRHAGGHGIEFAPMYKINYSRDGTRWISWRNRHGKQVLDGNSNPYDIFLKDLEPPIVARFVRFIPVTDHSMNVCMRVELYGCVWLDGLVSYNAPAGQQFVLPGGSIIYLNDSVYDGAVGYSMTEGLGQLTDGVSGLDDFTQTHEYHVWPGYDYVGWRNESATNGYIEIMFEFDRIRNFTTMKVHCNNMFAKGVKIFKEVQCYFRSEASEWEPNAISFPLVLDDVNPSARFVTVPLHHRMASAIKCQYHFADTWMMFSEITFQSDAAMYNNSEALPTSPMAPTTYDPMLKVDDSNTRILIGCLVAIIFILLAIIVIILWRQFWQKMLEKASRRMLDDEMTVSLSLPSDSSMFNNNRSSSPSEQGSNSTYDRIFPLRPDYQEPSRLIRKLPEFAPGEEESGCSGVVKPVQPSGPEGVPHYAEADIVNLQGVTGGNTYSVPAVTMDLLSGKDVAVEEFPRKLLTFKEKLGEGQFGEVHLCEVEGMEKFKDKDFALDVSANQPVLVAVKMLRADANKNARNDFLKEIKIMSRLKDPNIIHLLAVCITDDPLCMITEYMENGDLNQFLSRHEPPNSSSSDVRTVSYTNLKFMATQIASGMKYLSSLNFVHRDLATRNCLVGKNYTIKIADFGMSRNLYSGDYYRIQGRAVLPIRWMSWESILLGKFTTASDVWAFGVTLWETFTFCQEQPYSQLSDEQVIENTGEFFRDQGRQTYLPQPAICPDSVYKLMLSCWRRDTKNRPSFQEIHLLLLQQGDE
Particulars: at 1 µM.

Assay [7] concerns the target T2, Discoidin domain-containing receptor 2 (Homo sapiens). Particulars: at 10 µM.
Assay [8] addresses T3, Myotonin-protein kinase (Homo sapiens) (UniProt Q09013).
T3 sequence (whole entry): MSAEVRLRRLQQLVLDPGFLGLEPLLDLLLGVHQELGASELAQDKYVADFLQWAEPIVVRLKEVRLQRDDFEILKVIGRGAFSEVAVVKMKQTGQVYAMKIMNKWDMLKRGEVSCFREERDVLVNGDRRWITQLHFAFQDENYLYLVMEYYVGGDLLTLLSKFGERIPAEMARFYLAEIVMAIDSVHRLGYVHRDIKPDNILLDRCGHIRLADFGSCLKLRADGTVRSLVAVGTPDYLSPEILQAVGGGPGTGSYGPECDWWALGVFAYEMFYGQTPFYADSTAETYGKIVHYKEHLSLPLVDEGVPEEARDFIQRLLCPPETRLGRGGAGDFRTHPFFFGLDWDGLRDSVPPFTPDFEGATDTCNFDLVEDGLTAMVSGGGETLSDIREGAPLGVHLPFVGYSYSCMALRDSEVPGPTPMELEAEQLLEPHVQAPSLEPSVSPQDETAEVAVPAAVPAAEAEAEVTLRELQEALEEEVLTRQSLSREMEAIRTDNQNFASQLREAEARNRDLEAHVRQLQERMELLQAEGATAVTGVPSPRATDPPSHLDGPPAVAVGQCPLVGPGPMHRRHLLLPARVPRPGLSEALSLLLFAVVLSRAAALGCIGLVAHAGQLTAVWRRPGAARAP
Particulars: at 1 µM.

For assay [9], the target named is T3, Myotonin-protein kinase (Homo sapiens). Particulars: at 10 µM.
In assay [10] the target is T4, Serine/threonine-protein kinase 17A (Homo sapiens) (UniProt Q9UEE5).
T4 sequence (whole entry): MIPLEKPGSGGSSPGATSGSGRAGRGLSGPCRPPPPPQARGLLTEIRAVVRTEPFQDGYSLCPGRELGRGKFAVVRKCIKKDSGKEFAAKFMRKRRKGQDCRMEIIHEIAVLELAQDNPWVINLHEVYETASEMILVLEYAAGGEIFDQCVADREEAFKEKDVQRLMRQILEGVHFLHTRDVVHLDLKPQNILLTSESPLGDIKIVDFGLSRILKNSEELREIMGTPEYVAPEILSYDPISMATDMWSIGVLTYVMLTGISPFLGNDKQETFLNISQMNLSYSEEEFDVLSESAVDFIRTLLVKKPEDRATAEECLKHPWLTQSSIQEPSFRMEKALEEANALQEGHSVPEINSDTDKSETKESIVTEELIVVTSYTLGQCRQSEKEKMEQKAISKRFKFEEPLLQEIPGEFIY
The settings on record: at 1 µM.

The target in assay [11] is T4, Serine/threonine-protein kinase 17A (Homo sapiens). Particulars: at 10 µM.
Assay [12] addresses T5, Dual specificity tyrosine-phosphorylation-regulated kinase 2 (Homo sapiens) (UniProt Q92630).
T5 sequence (whole entry): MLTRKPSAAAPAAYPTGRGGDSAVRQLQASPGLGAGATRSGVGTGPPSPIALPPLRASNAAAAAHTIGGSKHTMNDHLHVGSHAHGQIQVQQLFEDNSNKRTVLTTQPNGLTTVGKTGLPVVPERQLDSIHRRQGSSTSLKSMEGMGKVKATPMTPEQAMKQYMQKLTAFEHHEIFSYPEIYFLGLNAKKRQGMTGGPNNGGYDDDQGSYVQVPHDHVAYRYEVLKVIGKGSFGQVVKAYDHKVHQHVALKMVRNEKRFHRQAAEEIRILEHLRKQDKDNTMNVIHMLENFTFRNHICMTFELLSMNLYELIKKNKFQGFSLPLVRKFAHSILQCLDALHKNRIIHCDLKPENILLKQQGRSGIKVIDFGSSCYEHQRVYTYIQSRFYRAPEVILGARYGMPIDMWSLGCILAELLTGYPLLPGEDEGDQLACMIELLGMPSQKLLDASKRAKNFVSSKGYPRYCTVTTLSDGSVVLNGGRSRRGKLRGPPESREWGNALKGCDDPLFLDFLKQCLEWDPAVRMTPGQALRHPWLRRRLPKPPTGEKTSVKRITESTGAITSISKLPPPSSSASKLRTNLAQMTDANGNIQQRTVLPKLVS
The settings on record: at 10 µM.

The target of assay [13] is T6, Ephrin type-A receptor 1 (Homo sapiens) (UniProt P21709).
T6 sequence (whole entry): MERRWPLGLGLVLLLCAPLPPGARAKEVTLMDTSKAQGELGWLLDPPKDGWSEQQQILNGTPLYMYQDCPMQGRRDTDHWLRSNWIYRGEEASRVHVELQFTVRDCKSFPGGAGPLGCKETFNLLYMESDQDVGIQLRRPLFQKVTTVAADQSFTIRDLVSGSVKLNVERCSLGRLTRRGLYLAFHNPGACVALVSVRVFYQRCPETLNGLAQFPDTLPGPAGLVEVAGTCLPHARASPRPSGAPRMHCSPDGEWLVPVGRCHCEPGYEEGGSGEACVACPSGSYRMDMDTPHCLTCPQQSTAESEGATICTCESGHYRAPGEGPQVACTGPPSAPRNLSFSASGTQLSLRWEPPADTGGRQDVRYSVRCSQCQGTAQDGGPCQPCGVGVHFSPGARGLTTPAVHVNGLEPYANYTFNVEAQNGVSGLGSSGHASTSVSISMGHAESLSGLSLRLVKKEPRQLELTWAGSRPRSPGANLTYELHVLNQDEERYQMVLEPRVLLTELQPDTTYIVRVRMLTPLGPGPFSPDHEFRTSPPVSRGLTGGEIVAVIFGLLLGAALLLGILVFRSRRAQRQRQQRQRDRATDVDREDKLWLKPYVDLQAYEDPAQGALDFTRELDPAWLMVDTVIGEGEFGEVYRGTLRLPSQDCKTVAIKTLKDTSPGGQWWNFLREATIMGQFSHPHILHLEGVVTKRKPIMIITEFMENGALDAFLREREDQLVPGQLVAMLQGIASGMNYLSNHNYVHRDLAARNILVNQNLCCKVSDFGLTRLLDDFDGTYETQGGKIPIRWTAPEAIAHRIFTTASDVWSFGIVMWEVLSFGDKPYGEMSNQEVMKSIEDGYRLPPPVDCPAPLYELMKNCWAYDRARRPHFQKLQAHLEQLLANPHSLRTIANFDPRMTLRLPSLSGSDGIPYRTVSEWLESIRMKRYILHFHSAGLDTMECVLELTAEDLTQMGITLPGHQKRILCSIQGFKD
Particulars: at 1 µM.

Assay [14] concerns the target T6, Ephrin type-A receptor 1 (Homo sapiens). The settings on record: at 10 µM.
Assay [15] concerns the target Ephrin type-A receptor 2 (Homo sapiens) (UniProt P29317). The settings on record: at 1 µM.
The target is the same in assay [16]. The settings on record: at 10 µM.
Assay [17] concerns the target T7, Ephrin type-A receptor 3 (Homo sapiens) (UniProt P29320).
T7 sequence (whole entry): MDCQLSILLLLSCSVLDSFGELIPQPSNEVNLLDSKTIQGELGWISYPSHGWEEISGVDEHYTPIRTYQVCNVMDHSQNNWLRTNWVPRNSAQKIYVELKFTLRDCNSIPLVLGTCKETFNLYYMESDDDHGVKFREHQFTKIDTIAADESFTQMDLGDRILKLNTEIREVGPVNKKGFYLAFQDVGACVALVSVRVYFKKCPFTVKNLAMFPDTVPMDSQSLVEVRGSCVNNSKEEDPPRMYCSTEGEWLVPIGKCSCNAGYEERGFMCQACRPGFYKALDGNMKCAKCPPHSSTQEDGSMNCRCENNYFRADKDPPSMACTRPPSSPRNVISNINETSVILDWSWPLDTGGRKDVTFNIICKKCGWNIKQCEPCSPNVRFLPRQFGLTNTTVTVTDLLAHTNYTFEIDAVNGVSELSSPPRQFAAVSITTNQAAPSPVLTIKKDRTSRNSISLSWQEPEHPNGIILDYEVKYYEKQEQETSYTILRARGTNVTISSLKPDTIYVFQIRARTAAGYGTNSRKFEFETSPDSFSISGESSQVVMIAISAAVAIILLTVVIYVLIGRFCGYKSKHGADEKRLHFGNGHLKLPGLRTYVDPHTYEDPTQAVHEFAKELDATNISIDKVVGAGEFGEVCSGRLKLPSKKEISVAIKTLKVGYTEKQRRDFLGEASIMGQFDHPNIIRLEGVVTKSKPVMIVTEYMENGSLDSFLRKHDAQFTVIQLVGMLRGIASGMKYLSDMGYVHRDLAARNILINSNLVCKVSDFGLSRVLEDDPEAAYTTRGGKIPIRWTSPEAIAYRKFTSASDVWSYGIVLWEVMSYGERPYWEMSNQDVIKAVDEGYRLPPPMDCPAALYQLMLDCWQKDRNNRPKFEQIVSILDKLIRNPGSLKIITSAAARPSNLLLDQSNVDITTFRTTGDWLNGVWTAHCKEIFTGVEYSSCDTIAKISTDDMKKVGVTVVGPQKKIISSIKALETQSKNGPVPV
The settings on record: at 1 µM.

In assay [18] the target is T5, Dual specificity tyrosine-phosphorylation-regulated kinase 2 (Homo sapiens). The settings on record: at 1 µM.

Sequence of Death-associated protein kinase 2 (Homo sapiens) (Q9UIK4 whole entry, looked up): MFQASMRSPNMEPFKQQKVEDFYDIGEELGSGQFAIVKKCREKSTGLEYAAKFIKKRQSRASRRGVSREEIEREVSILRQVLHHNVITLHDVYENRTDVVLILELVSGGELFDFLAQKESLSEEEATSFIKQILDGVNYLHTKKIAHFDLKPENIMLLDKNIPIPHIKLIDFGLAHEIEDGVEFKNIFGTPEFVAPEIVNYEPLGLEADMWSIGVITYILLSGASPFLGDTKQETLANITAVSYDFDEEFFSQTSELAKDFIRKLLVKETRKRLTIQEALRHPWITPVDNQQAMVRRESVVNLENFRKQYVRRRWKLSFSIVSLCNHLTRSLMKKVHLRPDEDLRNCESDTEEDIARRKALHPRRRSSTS
Sequence of Ephrin type-A receptor 2 (Homo sapiens) (P29317 whole entry): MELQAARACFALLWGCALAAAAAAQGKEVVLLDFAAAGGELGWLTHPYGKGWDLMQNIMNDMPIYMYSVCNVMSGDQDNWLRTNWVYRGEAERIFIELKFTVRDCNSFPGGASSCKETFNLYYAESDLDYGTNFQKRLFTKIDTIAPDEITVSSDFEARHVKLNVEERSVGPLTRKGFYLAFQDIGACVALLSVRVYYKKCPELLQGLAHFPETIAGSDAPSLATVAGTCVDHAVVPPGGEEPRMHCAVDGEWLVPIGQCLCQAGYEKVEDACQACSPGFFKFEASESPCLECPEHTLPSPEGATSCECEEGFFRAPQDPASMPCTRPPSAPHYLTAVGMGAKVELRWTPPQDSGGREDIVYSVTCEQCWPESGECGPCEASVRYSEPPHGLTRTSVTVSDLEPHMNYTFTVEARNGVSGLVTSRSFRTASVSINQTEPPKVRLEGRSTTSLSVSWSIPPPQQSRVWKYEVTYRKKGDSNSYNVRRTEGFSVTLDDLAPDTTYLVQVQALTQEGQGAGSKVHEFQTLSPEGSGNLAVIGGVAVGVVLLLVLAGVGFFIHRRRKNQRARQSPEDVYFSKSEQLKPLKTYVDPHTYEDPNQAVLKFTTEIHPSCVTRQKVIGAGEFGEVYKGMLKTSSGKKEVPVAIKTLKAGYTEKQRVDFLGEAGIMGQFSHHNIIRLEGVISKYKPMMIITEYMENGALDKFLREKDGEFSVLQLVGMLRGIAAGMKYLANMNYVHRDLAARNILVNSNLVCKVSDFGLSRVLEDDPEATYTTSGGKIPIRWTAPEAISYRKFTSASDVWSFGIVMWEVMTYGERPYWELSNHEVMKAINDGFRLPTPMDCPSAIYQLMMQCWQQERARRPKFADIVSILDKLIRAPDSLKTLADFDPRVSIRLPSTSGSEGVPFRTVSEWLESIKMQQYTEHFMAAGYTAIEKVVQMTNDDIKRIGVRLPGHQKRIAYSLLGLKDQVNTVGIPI
Sequence of Death-associated protein kinase 1 (Homo sapiens) (P53355 whole entry, looked up): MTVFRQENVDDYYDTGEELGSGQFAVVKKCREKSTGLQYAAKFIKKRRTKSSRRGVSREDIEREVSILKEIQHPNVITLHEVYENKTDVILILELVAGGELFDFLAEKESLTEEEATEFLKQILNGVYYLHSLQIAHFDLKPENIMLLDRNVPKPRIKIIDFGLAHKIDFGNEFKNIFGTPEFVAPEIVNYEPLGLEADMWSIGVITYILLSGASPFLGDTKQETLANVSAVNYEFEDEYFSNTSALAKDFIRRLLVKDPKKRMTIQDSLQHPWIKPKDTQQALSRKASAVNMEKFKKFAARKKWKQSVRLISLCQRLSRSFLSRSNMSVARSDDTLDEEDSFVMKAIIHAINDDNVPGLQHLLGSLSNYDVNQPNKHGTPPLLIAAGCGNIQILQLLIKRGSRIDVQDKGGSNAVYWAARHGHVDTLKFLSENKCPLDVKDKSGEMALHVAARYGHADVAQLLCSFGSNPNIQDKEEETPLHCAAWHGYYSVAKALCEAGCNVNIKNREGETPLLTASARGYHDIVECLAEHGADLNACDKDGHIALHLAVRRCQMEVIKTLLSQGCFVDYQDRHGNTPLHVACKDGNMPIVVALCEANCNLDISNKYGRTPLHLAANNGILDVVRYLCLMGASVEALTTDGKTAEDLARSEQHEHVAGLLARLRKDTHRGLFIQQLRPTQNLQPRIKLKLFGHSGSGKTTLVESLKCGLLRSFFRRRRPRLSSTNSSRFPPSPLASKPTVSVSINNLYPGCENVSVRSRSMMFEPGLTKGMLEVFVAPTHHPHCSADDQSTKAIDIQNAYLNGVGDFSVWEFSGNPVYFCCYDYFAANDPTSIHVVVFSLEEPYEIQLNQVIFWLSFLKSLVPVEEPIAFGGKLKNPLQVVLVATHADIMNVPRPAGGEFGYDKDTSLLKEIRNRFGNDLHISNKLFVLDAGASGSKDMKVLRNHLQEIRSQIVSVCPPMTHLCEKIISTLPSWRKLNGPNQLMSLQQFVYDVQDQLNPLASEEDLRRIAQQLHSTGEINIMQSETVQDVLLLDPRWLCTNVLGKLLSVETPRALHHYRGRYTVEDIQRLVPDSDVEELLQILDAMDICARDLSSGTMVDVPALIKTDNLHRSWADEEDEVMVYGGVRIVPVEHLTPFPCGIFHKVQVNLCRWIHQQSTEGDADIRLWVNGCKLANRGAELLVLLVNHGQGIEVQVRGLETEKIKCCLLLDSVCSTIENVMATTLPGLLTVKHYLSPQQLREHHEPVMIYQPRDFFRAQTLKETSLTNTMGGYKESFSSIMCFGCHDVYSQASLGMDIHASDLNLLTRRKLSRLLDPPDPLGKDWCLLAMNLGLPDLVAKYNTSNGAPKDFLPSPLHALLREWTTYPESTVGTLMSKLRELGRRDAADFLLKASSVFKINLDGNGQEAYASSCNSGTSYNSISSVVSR

As for `Cc1cc(Nc2nc(-c3ccccc3)nc3ccccc23)n[nH]1`, the residual activity in assay [1] is 17%; in assay [2], 56%; in [3], 11%; in assay [4], 99%; in [5] it was 69%; in assay [6], 71%. For the same compound, the residual activity was 41% in assay [7]; 111% in assay [8]; 79% in [9]; 42% in [10]; 14% in [11]; 41% in [12]. The residual activity in [13] is 36%; in assay [14], 18%; in assay [15], 75%; in assay [16] it was 43%; in assay [17] it was 54%.

Regarding `COc1cccc(-c2cc(=O)c3ccccc3o2)c1N`, the residual activity is 90% in [1]; 99% in assay [2]; 99% in assay [3]; 107% in assay [4]; 120% in assay [5]; 91% in [6]. The residual activity was 122% in assay [8]; 96% in assay [9]; 101% in assay [10]; 70% in assay [11]; 100% in assay [18]; 94% in assay [12]. Further, the residual activity came out at 99% in assay [13]; 92% in assay [14]; 97% in assay [15]; 117% in assay [16]; 110% in assay [17].
